From PubChem
TDP1 cell noCPT – qHTS for Inhibitors of human tyrosyl-DNA phosphodiesterase 1 (TDP1): qHTS in cells in absence of CPT; AID 686978, 2013; Potency, µM (top dose mostly 46.2 µM), without a hit: at the top dose activity change, negative = growth inhibition, hits mostly inhibitors; DT40 Tdp1-/- hTDP1 cells, no CPT, ATP luminescence, 48 h; hit rate 15% among 420,000; also: potency is read from the fitted curve at half-maximal effect; nearly all actives have a fitted effect of over 55% in size
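No-CPT arm: Tdp1-/-;hTDP1 DT40 cells (400/well) plus compounds, incubated ≥48 hr at 37 °C. Readout CellTiter-Glo luminescence.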
HT1080 IDH1KD tx – kills HT-1080 cells with IDH1 knockdown; HT-1080 IDH1 knockdown viability, ATP luminescence, 48 h; Potency, µM (titrated, usually from 46.1 µM), inactives show at the highest dose activity, negative = toxicity, most hits filed as cytotoxic; hit rate 2% among 360,000;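 also: potency is read from the fitted curve at half-maximal effect; 0% = DMSO wells and -100% = cell-free medium wells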
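After a 2 h attachment period, IDH1KD HT-1080 cells took pin-transferred compound for 48 h at 37 °C; ATP-based luminescence after 10 min room-temperature reagent incubation reported viability.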
HT1080-NT tox – kills 2HG-producing HT-1080-NT fibrosarcoma cells; hit rate 1.6% among 360,000; Potency, µM (doses to about 46.1 µM), without a hit: top-dose activity, negative = less viability, actives largely listed as cytotoxic; HT-1080-NT fibrosarcoma viability, CellTiter-Glo ATP luminescence, 48 h;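 also: NT is the 2HG producing partner of a matched IDH1 knockdown line; potency is read from the fitted curve at half-maximal effect; 0% = DMSO-treated cells and -100% = media-only wells without cells; nearly all actives have a fitted effect of over 55% in size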
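Luminescent CellTiter-Glo readout after 48 hours of compound exposure at 37 degrees C defined viability of HT-1080-NT cells. Activity was normalized to DMSO wells and cell-free media wells; concentration-response curves were fitted and assigned curve classes.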
ALOX12 inh – blocks human arachidonate 12S-lipoxygenase; P18054; purified 12hLO, xylenol orange hydroperoxide absorbance; Potency, µM (titrated, usually from 108 µM), inactives show top-dose activity change, negative = inhibition, actives largely listed as inhibitors; hit rate 1.1% among 580,000; AID 1671190; also: potency is read from the fitted curve at half-maximal effect
Target sequence (P18054 whole entry, looked up): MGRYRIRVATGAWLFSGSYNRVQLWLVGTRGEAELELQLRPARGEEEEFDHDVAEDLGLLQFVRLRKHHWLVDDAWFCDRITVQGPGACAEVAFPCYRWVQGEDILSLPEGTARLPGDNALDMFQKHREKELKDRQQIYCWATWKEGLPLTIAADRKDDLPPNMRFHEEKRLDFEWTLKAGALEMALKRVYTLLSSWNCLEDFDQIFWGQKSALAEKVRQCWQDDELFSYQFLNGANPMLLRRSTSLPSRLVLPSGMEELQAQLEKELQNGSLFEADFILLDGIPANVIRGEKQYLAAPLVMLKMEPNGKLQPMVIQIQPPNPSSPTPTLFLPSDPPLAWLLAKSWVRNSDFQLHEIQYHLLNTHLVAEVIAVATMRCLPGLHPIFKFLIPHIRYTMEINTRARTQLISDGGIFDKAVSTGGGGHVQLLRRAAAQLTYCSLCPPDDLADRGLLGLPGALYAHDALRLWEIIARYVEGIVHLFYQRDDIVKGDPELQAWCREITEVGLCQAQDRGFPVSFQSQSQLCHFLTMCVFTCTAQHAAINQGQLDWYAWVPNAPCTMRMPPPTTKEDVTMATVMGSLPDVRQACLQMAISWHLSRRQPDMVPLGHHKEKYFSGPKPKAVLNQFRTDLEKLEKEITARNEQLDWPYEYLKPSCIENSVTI
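Purified human 12hLO (150 nM final) in 25 mM Hepes, 0.01% Triton X-100, pH 7.0 was preincubated 15 min at room temperature with compound. Then 40 uM arachidonic acid was added, 30 min. Hydroperoxide was read by Fe-XO absorbance ratio 573/405 nm.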
IL1B secr inh – inflammasome signaling inhibition, IL-1 beta readout | THP-1 LPS/ATP IL-1B secretion, AlphaLISA, 16 h; hits give low values | activity change, % at 57.5 µM | hit rate 4.7% among 360,000 | AID 743279; in the data active = activity change below about -50%; inconclusive = mostly about -30% to -49%
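THP-1 cells pretreated 1 hr with compounds (up to 57.5 uM final), then stimulated with LPS (250 ng/mL final) plus ATP (1.25 mM final); secreted IL-1B measured by AlphaLISA after 16 hr, decreased signal indicating inhibition.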
DT40 TDP1 CPT – growth inhibition of DT40 Tdp1-/-;hTDP1 cells with camptothecin (screen for TDP1 inhibitors); chicken DT40 Tdp1-/-;hTDP1 cells + 20 nM CPT, ATP luminescence, 48 h; Potency, µM (series often up to 46.2 µM), inactives show at the highest dose activity change, negative = growth inhibition, hits mostly inhibitors; hit rate 12% among 420,000; also: potency is read from the fitted curve at half-maximal effect; nearly all actives have a fitted effect of over 55% in size
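Cell growth measured by CellTiter-Glo luminescence after a minimum 48 h, 37 C compound exposure with 20 nM CPT in Tdp1-knockout DT40 cells stably expressing hTDP1, seeded 400/well; qHTS titration format.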
An asterisk follows results filed as active; [ ] = remark or other dose. Shown is part of a subset that was picked to be rich in hits. Unless noted, calls follow the shape of the dose curve; as a rule, active = well fitted curve in the direction sought with a large enough effect; inconclusive = small, poorly fitted or top-dose-only effect, or another doubt; inactive = no such curve, though single readings can be large; an effect the other way counts as inactive or inconclusive. Unless noted, % is scaled to controls: 0 for no effect and ±100 for the full control effect.

CC(C)Oc1ccc2ccccc2c1/C=C(\C#N)c1nc2ccccc2[nH]1 was read as ALOX12 inh 10%.
Cc1cc(C)c(NC(=O)Cn2c(=O)n(Cc3ccc4c(c3)OCO4)c(=O)c3ccccc32)c(C)c1 was read as TDP1 cell noCPT inconclusive, ALOX12 inh -1% and DT40 TDP1 CPT -27%.
For O=C(/C=C/c1cccc(F)c1)NNC(=O)C1CCCCC1 the results were ALOX12 inh 26%.
`O=C(O)/C(=C\c1c(C(=O)O)[nH]c2cc(Cl)cc(Cl)c12)c1ccccc1` gave TDP1 cell noCPT -18%, HT1080 IDH1KD tx 17%, HT1080-NT tox -2%, ALOX12 inh 35µM*, IL1B secr inh 29 and DT40 TDP1 CPT -20%.
For CCN(c1ccc(OC)cc1)S(=O)(=O)c1ccc(-c2cc(C)no2)s1 the results were TDP1 cell noCPT 15µM*, HT1080 IDH1KD tx inconclusive, HT1080-NT tox inconclusive, ALOX12 inh 4%, IL1B secr inh 12 and DT40 TDP1 CPT -95%.
For CCN(C(=O)Cn1c(=O)n(Cc2ccc3c(c2)OCO3)c(=O)c2ccc(C(=O)NC3CCCCC3)cc21)c1cccc(C)c1 the results were TDP1 cell noCPT 16µM*, ALOX12 inh 0% and DT40 TDP1 CPT 15µM*.
`CCN(C[C@H]1N[C@@](CC)(C(=O)OC)[C@H]2C(=O)N(Cc3ccccc3)C(=O)[C@@H]12)C(=O)c1ccc(F)cc1` gave TDP1 cell noCPT inconclusive, HT1080 IDH1KD tx 11%, HT1080-NT tox 6%, ALOX12 inh inconclusive, IL1B secr inh -12 and DT40 TDP1 CPT -30%.
`COc1ccccc1NC(=O)CSc1ccc(-c2ccc(-n3ccnc3)cc2)nn1` gave TDP1 cell noCPT 13µM*, HT1080 IDH1KD tx -15%, HT1080-NT tox -12%, ALOX12 inh 25%, IL1B secr inh -12 and DT40 TDP1 CPT 21µM*.
Cc1ccc(S(=O)(=O)Nc2nc3ccccc3nc2Nc2ccc(F)cc2)cc1C was read as ALOX12 inh -11%.
`CCN1C(=S)SC(=O)C1=C1C=C(C)N(Cc2ccco2)C(C)=C1` gave TDP1 cell noCPT 5.2µM*, HT1080 IDH1KD tx -24%, HT1080-NT tox -25%, ALOX12 inh -18%, IL1B secr inh -5 and DT40 TDP1 CPT 4.6µM*.
Cn1cccc1C1CCCN1Cc1nnc(-c2ccccc2)o1 (stereo not given) was read as ALOX12 inh -29%.
Cc1cc(C)c(NC(=O)Cn2c(=O)n(CCC(=O)N3CCc4ccccc4C3)c(=O)c3ccccc32)c(C)c1 was read as TDP1 cell noCPT 0.52µM*, ALOX12 inh -11% and DT40 TDP1 CPT 13µM*.
`CCC(CC)COC(=O)C1=C(C)NC(=O)NC1c1ccc2c(c1)OCO2` (stereo not given) gave TDP1 cell noCPT inconclusive, HT1080 IDH1KD tx inconclusive, HT1080-NT tox -27%, ALOX12 inh -11%, IL1B secr inh -79* and DT40 TDP1 CPT -12%.
For COC(=O)c1ccc(COC(=O)CSc2cnc3ccccc3n2)cc1 the results were ALOX12 inh 40%.
Screening O=C1CSC2(C(=O)N(Cc3ccccc3)c3ccccc32)N1c1ccc(Cl)cc1 (stereo not given) returned TDP1 cell noCPT 21µM*, ALOX12 inh 5% and DT40 TDP1 CPT 16µM*.
For CC(C)C(c1nnnn1Cc1ccc2c(c1)OCO2)N1CCN(c2ccccc2)CC1 (stereo not given) the results were TDP1 cell noCPT 21µM*, HT1080 IDH1KD tx 7%, HT1080-NT tox 8%, ALOX12 inh 0%, IL1B secr inh 17 and DT40 TDP1 CPT -15%.
For COc1ccc(/C(C#N)=C/c2ccc(OCCOc3ccccc3)cc2)cc1OC the results were ALOX12 inh 5%.
COc1cc(CN2CCC(C(=O)NC(c3ccc(-c4ccccc4)cc3)c3cnccn3)CC2)cc(OC)c1 (stereo not given) was read as TDP1 cell noCPT 23µM*, HT1080 IDH1KD tx 23µM*, HT1080-NT tox 23µM*, ALOX12 inh inconclusive, IL1B secr inh -53* and DT40 TDP1 CPT 9.2µM*.
`CCN(C(=O)CSc1nnc(Cn2nnc3ccccc32)o1)c1nc(C)cs1` gave TDP1 cell noCPT inconclusive, HT1080 IDH1KD tx -4%, HT1080-NT tox -1%, ALOX12 inh inconclusive, IL1B secr inh 22 and DT40 TDP1 CPT inconclusive.
For COc1cc(NC(=O)c2ccc(-c3nc(COc4ccccc4)c(C)o3)cc2)cc(OC)c1 the results were TDP1 cell noCPT 10µM*, ALOX12 inh -6% and DT40 TDP1 CPT 9.2µM*.
CC(C)OCCCNC(=O)c1cc(C2CC2)nc2onc(C3CCCN3)c12 (stereo not given) was read as ALOX12 inh -3%[6.33 µM].
For COc1ccc(-c2cnc3c(NC(C)=O)cc(-c4ccccc4OC)cn23)cc1OC the results were TDP1 cell noCPT -83%, HT1080 IDH1KD tx 26µM*, HT1080-NT tox inconclusive, ALOX12 inh inconclusive and DT40 TDP1 CPT 12µM*.
COc1nn(C)c2nc(C)c(CCC(=O)NC3CCCC3)c(C)c12 was read as ALOX12 inh 10%.
Screening CCc1ccc(C(=O)N2CC(c3nnc(-c4ccncc4)o3)C3(CCOCC3)C2)cc1 (stereo not given) returned ALOX12 inh 8%.
